Source: PubChem BioAssay
TDP1 cell CPT: growth inhibition of DT40 Tdp1-/-;hTDP1 cells with camptothecin (screen for TDP1 inhibitors). Potency, µM (doses to about 46.2 µM), without a hit: top-dose activity change, negative = growth inhibition, actives largely listed as inhibitors. chicken DT40 Tdp1-/-;hTDP1 cells + 20 nM CPT, ATP luminescence, 48 h. 12% of 420,000 active. AID 686979; further: nearly all actives have a fitted effect of over 55% in size
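Chicken DT40 Tdp1-/- cells complemented with human TDP1, 400 cells/well, exposed to compounds plus 20 nM camptothecin for at least 48 h at 37 C; viability read as ATP content by CellTiter-Glo luminescence.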
KB-V1 MDR tox: kills drug-selected multidrug resistant KB-V1 cells; KB-V1 MDR cells viability, CellTiter-Glo, 72 h; Potency, µM (doses to about 46.1 µM), most hits filed as cytotoxic; 3.4% of 400,000 active; further: nearly all actives have a fitted effect of over 60% in size
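Drug-selected KB-V1 cells, grown in DMEM lacking phenol red with 10% FBS, receive compound titrations; after three days at 37 degrees C, surviving cell ATP is quantified by CellTiter-Glo luminescence and responses normalized and curve-fitted.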
DT40 TDP1 no CPT: qHTS for Inhibitors of human tyrosyl-DNA phosphodiesterase 1 (TDP1): qHTS in cells in absence of CPT; 15% of 420,000 active; DT40 Tdp1-/- hTDP1 cells, no CPT, ATP luminescence, 48 h; AID 686978, 2013; Potency, µM (top dose mostly 46.2 µM), inactives show top-dose activity change, negative = growth inhibition, actives largely listed as inhibitors; further: nearly all actives have a fitted effect of over 55% in size
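Stably hTDP1-transfected Tdp1-null chicken DT40 cells were treated with library compounds minus camptothecin and grown for at least 48 hr at 37 °C, after which cellular ATP was quantified by luminescence.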
HT1080 IDH1KD tx: kills HT-1080 cells with IDH1 knockdown | HT-1080 IDH1 knockdown viability, ATP luminescence, 48 h | Potency, µM (series often up to 46.1 µM), for inactives: top-dose activity, negative = toxicity, hits mostly cytotoxic | 2% of 360,000 active | AID 686971;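 further: 0% = DMSO wells and -100% = cell-free medium wells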
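Knockdown cells (IDH1KD HT-1080) received compounds 2 h after plating at 750 cells/well and were kept 48 h at 37 °C in 5% FBS RPMI. A CellTiter-Glo luminescence read gave % activity for curve fitting.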
KB-3-1 cytotox: KB-3-1 parental cell cytotoxicity | KB-3-1 viability, CellTiter-Glo ATP luminescence, 72 h | Potency, µM (series often up to 46.1 µM), hits mostly cytotoxic | 1.4% of 400,000 active | AID 1347075; further: nearly all actives have a fitted effect of over 60% in size
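Luminescent ATP read-out (CellTiter-Glo) measures survival of drug-naive KB-3-1 cells after 72 h compound exposure at 37 °C. Titration series was screened from lowest to highest concentration, with DMSO vehicle plates as background controls.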
HT1080-NT tox: kills 2HG-producing HT-1080-NT fibrosarcoma cells. HT-1080-NT fibrosarcoma viability, CellTiter-Glo ATP luminescence, 48 h. Potency, µM (titrated, usually from 46.1 µM), for the others: top-dose activity, negative = less viability, usual class: cytotoxic. 1.6% of 360,000 active;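 further: NT is the 2HG producing partner of a matched IDH1 knockdown line; 0% = DMSO-treated cells and -100% = media-only wells without cells; nearly all actives have a fitted effect of over 55% in size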
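Luminescent CellTiter-Glo readout after 48 hours of compound exposure at 37 degrees C defined viability of HT-1080-NT cells. Activity was normalized to DMSO wells and cell-free media wells; concentration-response curves were fitted and assigned curve classes.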
* = called active by the depositor; [ ] = dose if it differs, or a comment. An excerpt weighted towards active compounds, which were near 19% of everything screened. The call rests on the fitted dose curve; in most records, active means well fitted curve in the direction sought with a large enough effect; inconclusive means small, poorly fitted or top-dose-only effect, or another doubt; inactive means no such curve, though single readings can be large; an effect the other way counts as inactive or inconclusive. Unless noted, on the % scale 0 is the no-effect control and ±100 the full control effect; potency means the concentration at half of the fitted maximal effect.

How did CCCOc1cccc(C(=O)NC(=S)Nc2ccc(N3CCN(C)CC3)cc2)c1 do in these assays?
TDP1 cell CPT: inconclusive; KB-V1 MDR tox: inactive; DT40 TDP1 no CPT: inconclusive; HT1080 IDH1KD tx: 8%; KB-3-1 cytotox: inconclusive; HT1080-NT tox: 1%

How did COc1ccc(Nc2nc(C)nc(N)c2S(=O)(=O)c2ccccc2)cc1 do in these assays?
KB-V1 MDR tox: inactive; KB-3-1 cytotox: inactive

Results for CCN1C(c2ccccc2)=C(c2ccccc2)S/C1=C\C=C1/SC(=S)N(C)C1=O ?
TDP1 cell CPT: 13µM*; KB-V1 MDR tox: inactive; DT40 TDP1 no CPT: 9.2µM*; HT1080 IDH1KD tx: inconclusive; KB-3-1 cytotox: inactive; HT1080-NT tox: inconclusive

What do the screens show for `CN(CC(=O)Nc1ccc(N2CCOCC2)cc1)C(=O)CCc1ccccc1Cl`?
TDP1 cell CPT: inconclusive; KB-V1 MDR tox: inconclusive; DT40 TDP1 no CPT: -29%; HT1080 IDH1KD tx: -7%; KB-3-1 cytotox: inactive; HT1080-NT tox: -1%

How did CCOc1ccccc1OCC(=O)Nc1cc(S(=O)(=O)N2CCCCC2)ccc1OC do in these assays?
TDP1 cell CPT: inconclusive; KB-V1 MDR tox: inconclusive; DT40 TDP1 no CPT: inconclusive; HT1080 IDH1KD tx: 1%; KB-3-1 cytotox: inactive; HT1080-NT tox: 9%

How did CN=c1scc(C)n1/N=C/c1ccc(O)c(O)c1O do in these assays?
TDP1 cell CPT: 16µM*; KB-V1 MDR tox: inactive; DT40 TDP1 no CPT: 18µM*; HT1080 IDH1KD tx: 3%; KB-3-1 cytotox: inactive; HT1080-NT tox: 2%

What do the screens show for `COc1cccc(-n2c(=O)c3cc(OC)c(OC)cc3n(CC(=O)Nc3ccccc3)c2=O)c1`?
TDP1 cell CPT: inconclusive; KB-V1 MDR tox: inactive; DT40 TDP1 no CPT: inconclusive; KB-3-1 cytotox: inactive

Results for Cc1ccc(-c2noc(-c3cccnc3NCc3ccc(Cl)cc3)n2)cc1 ?
TDP1 cell CPT: -9%; KB-V1 MDR tox: inactive; DT40 TDP1 no CPT: -23%; KB-3-1 cytotox: inactive

What do the screens show for `Nc1c(C(=O)Nc2ccccc2)c2nc3ccccc3nc2n1CCCN1CCOCC1`?
TDP1 cell CPT: inconclusive; KB-V1 MDR tox: inconclusive; DT40 TDP1 no CPT: inconclusive; HT1080 IDH1KD tx: 18µM*; KB-3-1 cytotox: inactive; HT1080-NT tox: 23µM*

Results for Cn1c(=S)c2[nH]c(SCCC(C)(C)C)nc2n(C)c1=O ?
TDP1 cell CPT: 1.5µM*; KB-V1 MDR tox: inconclusive; DT40 TDP1 no CPT: 1µM*; HT1080 IDH1KD tx: -22%; KB-3-1 cytotox: inconclusive; HT1080-NT tox: -3%

Results for O=C(c1oc2ccccc2c1N1CCCCC1)N1CCCCC1 ?
TDP1 cell CPT: -24%; KB-V1 MDR tox: 15µM*; DT40 TDP1 no CPT: inconclusive; HT1080 IDH1KD tx: -15%; KB-3-1 cytotox: inactive; HT1080-NT tox: -5%

Results for COc1c2occc2c(OC)c2c(=O)cc(C)oc12 ?
TDP1 cell CPT: inconclusive; KB-V1 MDR tox: inactive; DT40 TDP1 no CPT: inconclusive; HT1080 IDH1KD tx: -2%; KB-3-1 cytotox: inactive; HT1080-NT tox: 0%

What do the screens show for `CCOC(=O)N1CCC(NC(=O)c2ccc3c(c2)N(C)CCS3)CC1`?
TDP1 cell CPT: inconclusive; KB-V1 MDR tox: inactive; DT40 TDP1 no CPT: inconclusive; HT1080 IDH1KD tx: -7%; KB-3-1 cytotox: inactive; HT1080-NT tox: -29%

Results for CC1=Nc2cc(C(=O)NC3CCCC3)ccc2Sc2ccc(C)cc21 ?
TDP1 cell CPT: 1.2µM*; KB-V1 MDR tox: 1.3µM*; DT40 TDP1 no CPT: 0.92µM*; KB-3-1 cytotox: 1.5µM*

What do the screens show for `Nc1nonc1C(=O)N/N=C/c1cc(Br)ccc1O`?
TDP1 cell CPT: 0.92µM*; KB-V1 MDR tox: inactive; DT40 TDP1 no CPT: 1.5µM*; HT1080 IDH1KD tx: 2.1µM*; KB-3-1 cytotox: inactive; HT1080-NT tox: inconclusive

How did O=C(O)c1ccc(CNCc2ccccc2Cl)s1 do in these assays?
TDP1 cell CPT: -4%; KB-V1 MDR tox: inactive; DT40 TDP1 no CPT: 1%; KB-3-1 cytotox: inactive

How did CN(CC(=O)Nc1ccc(Cl)c(C(F)(F)F)c1)C(=O)c1cccs1 do in these assays?
TDP1 cell CPT: inconclusive; KB-V1 MDR tox: inactive; DT40 TDP1 no CPT: 16µM*; HT1080 IDH1KD tx: -3%; KB-3-1 cytotox: inactive; HT1080-NT tox: -14%

Results for COC(=O)[C@@]1(C)[C@H]2C(=O)N(Cc3ccccc3)C(=O)[C@H]2[C@H]2CN=C(SCc3ccc(C)cc3)N21 ?
TDP1 cell CPT: inconclusive; KB-V1 MDR tox: inactive; DT40 TDP1 no CPT: inconclusive; HT1080 IDH1KD tx: -1%; KB-3-1 cytotox: inactive; HT1080-NT tox: 11%

Results for CCC1=C(OC(=O)N(CC)CC)N2C(=O)OC(=NCCOC)[C@]2(Cc2ccccc2)[C@H]2C1=CC[C@H]1C(=O)N(CC)C(=O)[C@H]12 ?
TDP1 cell CPT: -4%; KB-V1 MDR tox: inactive; DT40 TDP1 no CPT: -5%; HT1080 IDH1KD tx: 8%; KB-3-1 cytotox: inactive; HT1080-NT tox: 13%

What do the screens show for `COc1cccc(NC(=O)N2CCC(NC(=O)C(Cc3ccccc3F)NC(C)=O)CC2)c1` (centres undefined)?
TDP1 cell CPT: -9%; KB-V1 MDR tox: inactive; DT40 TDP1 no CPT: 29%; HT1080 IDH1KD tx: 1%; KB-3-1 cytotox: inactive; HT1080-NT tox: 5%

Results for COc1ccc(C(=O)N2CCN(CCNC(=O)C(=O)Nc3ccc(Br)cc3)CC2)cc1 ?
TDP1 cell CPT: inconclusive; KB-V1 MDR tox: inconclusive; DT40 TDP1 no CPT: inconclusive; HT1080 IDH1KD tx: -21%; KB-3-1 cytotox: inconclusive; HT1080-NT tox: -1%

What do the screens show for `Cc1cccc(CNC(=O)CCCn2c(=O)c3cccn3c3ccc(F)cc32)c1`?
TDP1 cell CPT: inconclusive; DT40 TDP1 no CPT: 23µM*

How did CN(CC(=O)Nc1ccc(N2CCOCC2)cc1)C(=O)CCCOc1ccc(Cl)cc1Cl do in these assays?
TDP1 cell CPT: 9.2µM*; KB-V1 MDR tox: inactive; DT40 TDP1 no CPT: inconclusive; HT1080 IDH1KD tx: -28%; KB-3-1 cytotox: inactive; HT1080-NT tox: inconclusive

Results for CN(C)CCNc1cccc2sc3ccc(O)cc3c(=O)c12 ?
TDP1 cell CPT: 0.18µM*; KB-V1 MDR tox: 23µM*; DT40 TDP1 no CPT: 0.33µM*; HT1080 IDH1KD tx: 12µM*; KB-3-1 cytotox: 16µM*; HT1080-NT tox: 9.2µM*
